Compound activity: PubChem, National Center for Advancing Translational Sciences (NCATS)
Rows were chosen to be rich in hits. Some 2.4% of all compounds tested hit in one or more screens of this group.
D2 PAM-1 – positively modulates the human D2 dopamine receptor allosterically | P14416 | 0.34% of 340,000 active | potentiation, % at 10 µM | HEK293 T-REx D2, calcium flux, EC20 dopamine potentiation;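 active means potentiation over 3 SD above the plate norm, cut at about 30% in these data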; further: 0% is about no effect
Target sequence (P14416 whole entry, looked up): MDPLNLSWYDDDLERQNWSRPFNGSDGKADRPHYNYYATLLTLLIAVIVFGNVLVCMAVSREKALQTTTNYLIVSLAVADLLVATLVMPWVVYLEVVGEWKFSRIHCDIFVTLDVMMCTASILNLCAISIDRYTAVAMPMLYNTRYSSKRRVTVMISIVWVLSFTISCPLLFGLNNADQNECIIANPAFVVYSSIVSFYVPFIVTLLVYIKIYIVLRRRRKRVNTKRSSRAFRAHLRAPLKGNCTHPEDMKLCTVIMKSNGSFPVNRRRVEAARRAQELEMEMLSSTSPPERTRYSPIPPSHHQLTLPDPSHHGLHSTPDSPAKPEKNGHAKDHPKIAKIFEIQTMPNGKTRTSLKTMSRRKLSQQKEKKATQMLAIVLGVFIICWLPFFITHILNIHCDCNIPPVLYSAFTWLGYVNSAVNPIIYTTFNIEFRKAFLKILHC
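Using a no-wash calcium dye in inducible, force-coupled HEK293 Trex cells expressing D2, we tracked fluorescence each second for 180 s after compound, then for 180 s after EC20 dopamine to detect augmented signalling.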
D2 PAM-2 – potentiates the human D2 dopamine receptor allosterically | potentiation, % (concentration not given with the values) | 0.23% of 360,000 active | AID 624464 | P14416 | DiscoveRx D2 beta-arrestin cells, luminescence, 90 min; 100% = 57 uM dopamine signal; in the data active means potentiation above about 50%
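D2 cells co-treated with compound plus 50 nM dopamine (EC20) for 90 min at 37 deg C to detect potentiation. Beta-arrestin recruitment was read as enzyme-fragment luminescence after 1 h at ambient temperature. Full response was set by 57 uM dopamine.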
D2 ag-1 – D2 dopamine receptor (human) agonism; HEK293 T-REx D2 cells, calcium flux agonist mode; P14416; 0.53% of 340,000 active; activation, % at 2 µM; AID 485358;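 active means activation over 3 SD above normal in the single-dose calcium agonist read, cut at about 30% in these data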; further: 0% is about no effect
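Tetracycline-induced HEK293 Trex cells with D2 receptor force-coupled to calcium signaling, plated overnight at 30 C and loaded with no-wash calcium dye. Calcium flux read kinetically for 180 s after compound addition; responses flag agonists.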
D2 ag-2 – activates the human D2 dopamine receptor; 0.084% of 360,000 active; P14416; DiscoveRx PathHunter D2 beta-arrestin, luminescence, 90 min; 100% = 57 uM dopamine signal; activation, % (no concentration beside the values); AID 624465; in the data active means activation above about 40%
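DiscoveRx PathHunter D2 beta-arrestin cells (2,100/well) attached overnight, then compound-stimulated 90 min at 37 C in HBSS/10 mM HEPES/0.1% Tween-20 buffer; beta-galactosidase complementation read by luminescence after 1 h at ambient temperature. Dopamine 57 uM final (EC100) as control.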
D2 antagonist – D2 dopamine receptor (human) antagonism; P14416; HEK293 TREx D2 cells, calcium flux, dopamine EC80; inhibition, % at 10 µM; 2% of 340,000 active; AID 485344; in the data active means inhibition above about 30%; inactive means below that, where a call was filed; further: 0% is about no effect
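Read-out: kinetic calcium fluorescence (1 cycle/s) in inducible HEK293 T-REx D2 cells after an EC80 dopamine addition that followed 180 s compound preincubation. Loss of the dopamine response indicates antagonism.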
Active calls of the source: *; ? = inconclusive; . = no result shown.

SMILES	D2 PAM-1	D2 PAM-2	D2 ag-1	D2 ag-2	D2 antagonist
CN1CCN(C(c2ccccc2)c2sc3nc(-c4ccco4)nn3c2O)CC1 (stereo unspecified)	10	.	-4	.	.
COc1ccc(CCC(C)Nc2ccccc2F)cc1 (stereo unspecified)	5	0	-1	-1	-18
COc1ccc(CCNC(=O)CCN2C(=O)C3CC=CCC3C2=O)cc1OC (stereo unspecified)	2	-6	1	-3	64*
CN(CC(=O)Nc1cccc(F)c1)C(=O)c1ccc2c(c1)S(=O)(=O)N=C1CCCCCN12	32*	-12	1	-5	-1
COc1ccc(N=Nc2nc3ccc(Br)cc3n2C)cc1	33*	-46	0	-7	23
Cn1ccnc1SCC(=O)Nc1ccc(Cl)cn1	-5	-9	-1	-4	31*
CCOC(=O)c1c(S(=O)(=O)N2CCC(C)CC2)c(C)n(C)c1C	-17	-8	0	-4	-3
Cc1cc(NC(=O)CSc2nc(C3CCCCC3)nc3ccccc23)no1	-1	-8	0	-1	-24
Cc1[nH]c2ccccc2c1CCNC(=O)c1ccc2c(c1[N+](=O)[O-])C(=O)c1ccccc1C2=O	-9	93*	0	?	-5
O=C1C(=O)c2c(C(=O)c3ccccc3)coc2-c2ccccc21	1	71*	0	?	14
COc1ccc(Cn2c(C)nc3oc4cc(OC)ccc4c(=O)c3c2=O)cc1	-11	-38	0	-6	72*
Cc1ccccc1NC(=O)Nc1nnc(CC(=O)NCc2ccccc2)s1	-1	-13	0	-3	31*
CCc1cccc(CC)c1NC(=O)Cn1nnc2sc3c(c2c1=O)CCCC3	10	.	1	.	.
Nc1c(-c2ccccc2)cnn1-c1cccc(Cl)c1	6	-2	1	6	-5
COC(=O)c1cc2occc2n1CC(=O)Nc1ccc(C(C)C)cc1	0	.	1	.	.
O=C(c1ccc(F)cc1)n1nc(-c2cccnc2)nc1NCc1ccc(F)cc1	5	.	0	.	.
Cc1ccc(/C=C/C(=O)OCC(=O)NCc2ccccc2)o1	-4	7	0	-4	-6
CCCNC(=O)Cn1c(=O)n(CC(=O)N2CCCCC2)c(=O)c2sccc21	6	-28	1	-15	-10
O=C(CNC(=O)c1ccccc1Cl)NC1CCN(Cc2ccccc2)CC1	20	-5	0	-1	-1
c1ccc2c(c1)CCc1c-2nc2ccccc2c1N1CCOCC1	-14	-16	1	-4	37*
O=C(NC1CCCCC1)c1cc(-c2ccccc2Cl)on1	0	-7	0	-4	2
COc1ccc(-c2nc(C)c(CCNC(=O)C(=O)Nc3cccc(F)c3)s2)cc1OC	9	.	-1	.	.
CC(=O)c1ccc(NC(=O)CN2C(=O)CCc3ccccc32)cc1	-2	.	1	.	.
O=C(N/N=C/c1ccccn1)C1CC1	-19	3	1	-1	32*
CC(CNC(=O)Cn1ccc2cc(S(=O)(=O)N3CCCCC3)ccc21)c1ccccc1 (stereo unspecified)	-2	.	1	.	.
SMILES	D2 PAM-1	D2 PAM-2	D2 ag-1	D2 ag-2	D2 antagonist
Cc1cc(C)nc(NN2C(=O)/C(=C/c3ccc(O)cc3)SC2=S)n1	8	-18	9	-7	45*
COc1ccc(NC(=O)c2c(C)oc3ccc(O)c(CN4CCN(Cc5ccccc5)CC4)c23)cc1Cl	0	.	0	.	.
CCC(Nc1ccc(-c2nc(-c3ccco3)no2)cc1[N+](=O)[O-])c1ccccc1 (stereo unspecified)	-27	.	-1	.	.
O=c1c(O)c(-c2cccs2)oc2ccc(Cl)cc12	-24	1	93*	1	51*
O=C(CCc1nc2ccccc2c(=O)[nH]1)Nc1cc(Cl)ccc1N1CCCCC1	-6	-5	0	-5	43*
c1ccc(Cn2cc(CNc3ccccc3)nn2)cc1	-3	-5	0	0	42*
O=C(CN1C(=O)NC(Cc2c[nH]c3ccccc23)C1=O)Nc1cccc(S(=O)(=O)N2CCCCCC2)c1 (stereo unspecified)	10	52*	-2	4	3
OCc1ccccc1OCCCN1CCC(Cc2ccccc2)CC1	-22	-15	2	-2	41*
COc1ccc(C2=Nc3ccc(OC(F)(F)F)cc3NC(c3cccnc3)=N2)cc1	8	.	0	.	.
